Assay results as given in PubChem BioAssay (NCI).
Values joined by “and” are separate entries in the source; they are usually repeats but may differ in a detail not shown here. Identical values can stand only once. About 83,000 compounds went through this panel and 20% of them were active in at least one assay; those are over-represented in the sample as a whole.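 Treatment: one concentration, 48 hours, 96-well format. Scoring: percent growth, with anything below 10 considered active.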 More than one record can exist for a structure, and the calls need not agree. Active and inactive are the calls of the source.

Experiments:
Experiment in all cases: NCI-60 one-dose screen, 48 h (100 = growth as untreated, 0 = no growth, -100 = all killed)
[1] = test system: NCI-H226 lung; conditions: 10 µM
[2] = test system: NCI-H322M lung; conditions: 10 µM
[3] = test system: HOP-62 NSCLC; conditions: 10 µM
[4] = test system: NCI-H460 lung; conditions: 10 µM
[5] = test system: 786-0 renal; conditions: 10 µM
[6] = test system: COLO 205 colon; conditions: 10 µM
[7] = test system: DU-145 prostate; conditions: 10 µM
[8] = test system: SF-268 CNS; conditions: 10 µM
[9] = test system: SF-295 CNS; conditions: 10 µM
[10] = test system: SF-539 CNS; conditions: 10 µM
[11] = test system: HCT-15 colon; conditions: 10 µM
[12] = test system: SNB-75 CNS; conditions: 10 µM
[13] = test system: SNB-19 CNS; conditions: 10 µM
[14] = test system: U251 CNS; conditions: 10 µM
[15] = test system: PC-3 prostate; conditions: 10 µM
[16] = test system: EKVX NSCLC; conditions: 10 µM
[17] = test system: UO-31 renal; conditions: 10 µM
[18] = test system: ACHN renal; conditions: 10 µM
[19] = test system: HL-60(TB) leukemia; conditions: 10 µM unless noted
[20] = test system: CCRF-CEM leukemia; conditions: 10 µM

Measured: growth

COc1cc(C)c(-c2ccc(OC)c(=O)cc2C)c(OC)c1OC
-29.2% (active) and 94.5% (inactive): [6]
6.39% (active) and 100% (inactive): [9]
inactive: [1] 41.8% and 98.4% | [2] 46.5% and 104% | [3] 31.5% and 98.7% | [5] 37.8% and 101% | [7] 13.3% and 104% | [8] 37.5% and 103% | [11] 12% and 101% | [12] 28.3% and 93.6% | [13] 20.1% and 96.6% | [14] 11.9% and 104% | [15] 19% and 95.8% | [16] 36.6% and 97.1% | [17] 47.5% and 88.6% | [18] 31.9% and 105% | [20] 10.1% and 96.8%
4.53% (active) and 103% (inactive): [4]
-24.6% (active) and 98.8% (inactive): [19]
-7.85% (active) and 94.9% (inactive): [10]

CC1=C2C(=C[C@@](C)(C=O)[C@@H]2O)C(=O)[C@](C)(O)C12CC2
inactive: [1] 46.1% | [2] 26.5% | [8] 12.2% | [13] 20.7% | [16] 15% | [20] 22.6%
active: [3] 8.06% | [4] 5.09% | [5] 5.21% | [6] -28.2% | [7] 9.15% | [9] 3.31% | [10] -10.7% | [11] 6.02% | [12] -3.53% | [14] 4.74% | [15] 6.53% | [17] -13.3% | [18] -18.5% | [19] -12%

COc1cc2c(cc1OC)[C@@H]1N(CC2)C(=O)c2ccccc2[C@@]1(C)C(=O)O
inactive: [1] 111% | [2] 102% | [3] 108% | [4] 109% | [5] 99.9% | [6] 115% | [7] 110% | [8] 110% | [9] 101% | [10] 105% | [11] 101% | [12] 108% | [13] 98.4% | [14] 106% | [15] 104% | [16] 103% | [17] 97.3% | [18] 110% | [19] 104% | [20] 105%

CC(=O)O[C@@H]1C[C@H]2O[C@@H]3C=C(C)CC[C@]3(C)[C@]1(C)[C@]21CO1
active: [3] 6.11% | [4] 6.94% | [5] 7.07% | [6] -61.3% | [10] -23.1% | [11] 3.87% | [13] 3.18% | [14] 5.85% | [19] -33.9% | [20] -3.18%
inactive: [1] 22.3% | [2] 18.8% | [7] 16.8% | [8] 15.3% | [9] 34.1% | [12] 29.4% | [15] 24.8% | [16] 26% | [17] 53.3% | [18] 23%

CC1=C[C@H]2O[C@@H]3C[C@H]4OC(=O)/C=C\C=C\[C@H]([C@@H](C)O)OCC[C@@H](C)[C@H](O)C(=O)OC[C@@]2(CC1)[C@]4(C)[C@]31CO1
active: [1] -50.5% | [2] -19.5% | [3] -34.5% | [4] -5.9% | [5] -43.3% | [6] -57.8% | [7] -18.4% | [8] -0.597% | [9] -38.8% | [10] -36.5% | [11] -7.55% | [12] -48.3% | [13] -14.3% | [14] -20.4% | [15] -22.9% | [16] -28.5% | [17] -33.6% | [18] -13.6% | [19] -50.3% | [20] -7.82%

N#Cc1nc(-c2ccccc2)oc1N1CCC(S(=O)(=O)F)CC1
inactive: [1] 98.4% | [2] 115% | [3] 95.9% | [4] 106% | [5] 81.5% | [6] 114% | [7] 101% | [8] 92.3% | [9] 100% | [10] 91.1% | [11] 103% | [12] 102% | [13] 98.6% | [14] 98.6% | [15] 99.3% | [16] 103% | [17] 86.7% | [18] 94.6% | [19] 98.6% | [20] 100%

CC1=C[C@H]2O[C@@H]3C[C@@H](O)[C@](C)([C@@]2(C)CC1)[C@@]31CO1
inactive: [1] 29.9% | [2] 24.9% | [3] 15.7% | [4] 13.2% | [5] 24.1% | [7] 19.4% | [8] 29.3% | [9] 27.2% | [10] 23.9% | [11] 20.8% | [12] 28.7% | [13] 18.9% | [14] 15.4% | [15] 31.5% | [16] 38.3% | [17] 16.7% | [18] 22.2% | [20] 13.8%
active: [6] 3.33% | [19] -20.9%

NC1CCc2cc(O)c(O)cc2C1 (centres undefined)
inactive: [1] 90.7% | [2] 98.6% | [3] 100% | [4] 87% | [5] 84.7% | [6] 80.7% | [7] 94.3% | [8] 104% | [9] 95% | [10] 94.8% | [11] 41.8% | [12] 82.6% | [13] 98% | [14] 79.6% | [15] 76.1% | [16] 93.9% | [17] 85.1% | [18] 96.9% | [19] 32.9% | [20] 48%

CCC(C)[C@H]1C(=O)O[C@H](C(C)C)C(=O)N(C)[C@@H](C(C)C)C(=O)O[C@H](C(C)C)C(=O)N(C)[C@@H](C(C)C)C(=O)O[C@H](C(C)C)C(=O)N1C (some centres undefined)
active: [4] 7.94% | [6] -74.7% | [9] 9.15% | [12] 2.63% | [17] -10.8% | [18] 9.28% | [19] -48.8% | [20] 7.02%
inactive: [1] 21.2% | [2] 14.3% | [3] 15% | [5] 20.9% | [7] 26.9% | [8] 21.9% | [10] 19.1% | [11] 14.6% | [13] 21.6% | [14] 13.5% | [15] 12.2% | [16] 24%

CC(=O)O[C@@H]1[C@@H]2O[C@H]2[C@@](C)(O)C(=O)[C@@H](C)C/C=C/[C@H]2[C@@H]3O[C@]3(C)[C@@H](C)C3[C@H](Cc4ccccc4)NC(=O)[C@@]312 (some centres undefined)
inactive: [1] 65.7% | [2] 92.5% | [4] 28.5% | [5] 24.3% | [6] 38.8% | [7] 50.2% | [8] 26.5% | [9] 65.4% | [10] 51.5% | [11] 54.1% | [13] 55.1% | [14] 43.1% | [15] 72.3% | [16] 39.1% | [17] 24.8% | [18] 40.4% | [20] 44.2%
active: [3] 5.72% | [12] -12.9%

C/C=C/CC(C)C(O)[C@H](NC(=O)[C@@H]1CCCN1C(=O)C(C)(C)NC(=O)CCCCCCCCC)C(=O)N[C@@](C)(CC)C(=O)N[C@@H](CCC(N)=O)C(=O)N[C@H](CCC(N)=O)C(=O)NC(C)(C)C(=O)N[C@@](C)(CC)C(=O)N[C@@H](CCC(N)=O)C(=O)N[C@H](CC(C)C)C(=O)N[C@H](CO)CC(C)C (some centres undefined)
85.2% (inactive) and -84.9% (active): [17]
103% (inactive) and -72.3% (active): [7]
104% (inactive) and -60.2% (active): [6]
104% (inactive) and -83.9% (active): [9]
106% (inactive) and -68.1% (active): [16]
105% (inactive) and -23.7% (active): [2]
106% (inactive) and -77.3% (active): [4]
103% (inactive) and -7.13% (active): [18]
99.5% (inactive) and -21.5% (active): [1]
104% (inactive) and -52.9% (active): [8]
107% (inactive) and -75.1% (active): [14]
97.3% (inactive) and -48.8% (active): [15]
100% (inactive) and -46.1% (active): [19]
108% (inactive) and -81.9% (active): [5]
98.9% (inactive) and -46.2% (active): [20]
104% (inactive) and -67.3% (active): [3]
inactive: [11] 101% and 20.9%
101% (inactive) and -98% (active): [13]
100% (inactive) and -100% (active): [10]
96.1% (inactive) and -85.9% (active): [12]

CN(CCF)/N=N/c1nc[nH]c1C(N)=O
inactive: [1] 47.6% | [2] 60% | [3] 26.5% | [4] 38.6% | [5] 41.8% | [6] 39.1% | [7] 24.6% | [8] 36.8% | [9] 19.9% | [10] 38.5% | [11] 57.6% | [12] 31.4% | [13] 98.8% | [14] 90.9% | [15] 55.1% | [16] 75.9% | [17] 21.1% | [18] 36.6% | [19] 21.6% | [20] 20.8%
